Test results published in PMC7819943, “Rice protein-binding microarrays: a tool to detect cis-acting elements near promoter regions in rice”.
Over roughly 68,000 sequences, “fluorescence intensity (a.u.)” has its median near 9,100; the highest 2% begin near 16,000. Many of the other results were omitted from the sample, so the highest values are more common in it than they were.

Target: OsWRKY34 (Oryza sativa, UniProt Q0JBA9 1-250)
Assay: protein-binding microarray (RPBM); PBS, 2% BSA, 51.3 ng/ul salmon testes DNA, 50 uM zinc acetate, 200 nM TF, 25 C, 1 h; high values mean tight binding
Conditions: protein: recombinant; tags: N-terminal polyhistidine and DsRed monomer fusion (pET32a); label: CyDye5-dUTP incorporated in the synthesized complementary strand; 3' TTTTT single-stranded linker to array surface; dsDNA, one strand shown
Outline: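 Transcription factors, each fused N-terminally to a polyhistidine tag and DsRed, were expressed in E. coli BL21-CodonPlus and purified on Ni–NTA. A custom Agilent array was made double-stranded by primer extension with Cy5-dUTP and blocked with 2% BSA. It was incubated with 200 nM protein in PBS, 2% BSA, salmon testes DNA and 50 µM zinc acetate at 25 °C for 1 h, then washed. The binding signal is per-feature fluorescence intensity (arbitrary units) read on an Axon 4000B scanner.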

Sequence of OsWRKY34 (Q0JBA9 entry or part of it): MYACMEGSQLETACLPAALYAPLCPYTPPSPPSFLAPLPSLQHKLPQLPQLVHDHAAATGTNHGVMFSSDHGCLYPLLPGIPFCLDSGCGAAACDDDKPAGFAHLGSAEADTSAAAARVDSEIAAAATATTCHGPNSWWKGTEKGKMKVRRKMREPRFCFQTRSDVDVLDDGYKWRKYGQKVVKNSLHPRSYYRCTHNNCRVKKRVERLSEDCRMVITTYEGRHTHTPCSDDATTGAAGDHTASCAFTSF

Sequence | binding signal
ACCATGGGCGCACACGCTTCACTGCGTCTTTTTCCATCCACGGAGTCACCTAGTGCAG | 8320 fluorescence intensity (a.u.)
CAAAACAGAAGAGCCAGGTTAGTTTAGTTGGTCATATTCACGGAGTCACCTAGTGCAG | 8310 fluorescence intensity (a.u.)
ACACCGCTGACTTTTTAAAACATGTTTTACCGTTCGTCTTCGGAGTCACCTAGTGCAG | 13600 fluorescence intensity (a.u.)
TTTTCTTCTTTCTTTCTCTCTGTCTTGTTCAATTTTTTCTCGGAGTCACCTAGTGCAG | 11800 fluorescence intensity (a.u.)
CACTATCGGCAGTGCAGCCGGCGGCTGGGGCGGGGAGTACCGGAGTCACCTAGTGCAG | 9540 fluorescence intensity (a.u.)
GGCGGCGGCGGCGGCGGAGGTTGGGAAGGAGAGGGAGGGGCGGAGTCACCTAGTGCAG | 11800 fluorescence intensity (a.u.)
GGACTCCTGATTTCTACTCTATTCCTATTCCACTAGCTTACGGAGTCACCTAGTGCAG | 14400 fluorescence intensity (a.u.)
TGTTTGCTGCTGCTGCTGCTCTGCTTTTCTCTTTTTTCTTCGGAGTCACCTAGTGCAG | 9490 fluorescence intensity (a.u.)
CAAAATCCTTTTTCTTTTTTTCATTTTTTCTGTGCTTTTTCGGAGTCACCTAGTGCAG | 8680 fluorescence intensity (a.u.)
AGGAGGGGTATTGTTGCTAATCTTGATTGTTTTACTCTTGCGGAGTCACCTAGTGCAG | 17000 fluorescence intensity (a.u.)
GTGATCCGGTGCCCTCTGACCCGCAACTTCCTTTTGGCACCGGAGTCACCTAGTGCAG | 8460 fluorescence intensity (a.u.)
GTCTGTGAATGTTTTATTTGCCTTGTCTGAACTATCTTTACGGAGTCACCTAGTGCAG | 11400 fluorescence intensity (a.u.)
GCCCCGAGCGGGCCGAGCTCCCATCGTCTCATCGCCCCAACGGAGTCACCTAGTGCAG | 11600 fluorescence intensity (a.u.)
CGATCTTGCCCTGGTTGGTTGGTGGTGGTGGTGGGTTTTGCGGAGTCACCTAGTGCAG | 37100 fluorescence intensity (a.u.)
CGTCTTGTCTTGGCGTATGTTGGCTTGTATGTTGTTCCGTCGGAGTCACCTAGTGCAG | 10500 fluorescence intensity (a.u.)
GTCATTGGTGGTTTATATTGTTTGGCTTTTTTCCGGATTACGGAGTCACCTAGTGCAG | 18500 fluorescence intensity (a.u.)
GGAGGGGACGACGATGGTGGGGTGGGTGGTGTCCGGGGTGCGGAGTCACCTAGTGCAG | 19100 fluorescence intensity (a.u.)
TGGGGTATGTGTGCTTGGTTATGTGTGCATCTTAGTTATACGGAGTCACCTAGTGCAG | 19300 fluorescence intensity (a.u.)
CTCCCTCGTCTTTCTGCTGGCCACCACCCTCCCCGTCTTCCGGAGTCACCTAGTGCAG | 12300 fluorescence intensity (a.u.)
GAGCTCGGCGAAATCGATCTGTGGGAGGGAGGGCGGCGAGCGGAGTCACCTAGTGCAG | 9110 fluorescence intensity (a.u.)
AGTCTTGAAGACTGAGGCAAAGTCTGTTATCTTAATCGATCGGAGTCACCTAGTGCAG | 9140 fluorescence intensity (a.u.)
GTTATTCAAAACTATAGTTATCTTCCGCCTATTTTTTTATCGGAGTCACCTAGTGCAG | 10600 fluorescence intensity (a.u.)
CTTGGACCCACTTAATATGTTATATGGCTATTTCTAGTCACGGAGTCACCTAGTGCAG | 8220 fluorescence intensity (a.u.)
ATTTGTATTTGTTTTTTGTTTGTTAGTATTAGGGTGCTTTCGGAGTCACCTAGTGCAG | 9720 fluorescence intensity (a.u.)
GTTTCAGGTTTTTGCAGCCAACAGTTTTGCTGATTTTTTACGGAGTCACCTAGTGCAG | 9480 fluorescence intensity (a.u.)
TATATATATATATATATATATATTCACAAATTATTTTTCACGGAGTCACCTAGTGCAG | 23500 fluorescence intensity (a.u.)
CCTTCCGTTTGACACTGTTGACTTTTTTAAATATGTTTGACGGAGTCACCTAGTGCAG | 16100 fluorescence intensity (a.u.)

Sequence | binding signal
GGTGGGACGTGGTGGGCGTCAAGGCGGCGGTGGGAGGGGACGGAGTCACCTAGTGCAG | 20400 fluorescence intensity (a.u.)
CTTGCCATGGTGTTGATTTGGGGCGGGAAGAAGCATCGGGCGGAGTCACCTAGTGCAG | 16800 fluorescence intensity (a.u.)
CTCCTCTAACGTACCATAGAGGGACATACGTTTCTGATGTCGGAGTCACCTAGTGCAG | 8720 fluorescence intensity (a.u.)
GGGCAAGGGGAGCGGATGGGCGGGGAGGAGGCAGGCTGCGCGGAGTCACCTAGTGCAG | 11600 fluorescence intensity (a.u.)
CTCTCTCCACCCTCAGCCGCCACACTCCCATCCATTCTCCCGGAGTCACCTAGTGCAG | 9060 fluorescence intensity (a.u.)
CGCGCCGGGTGGCGTTGGTGTTGGCGCCGGGGAGGGTCAGCGGAGTCACCTAGTGCAG | 9140 fluorescence intensity (a.u.)
TTGCTCTTGTTAATGTTTGGCTTTCTTCTTCTTCTGCTGCCGGAGTCACCTAGTGCAG | 8600 fluorescence intensity (a.u.)
GCGGTTGGGTTTGTGTGGTTTTTTTTGAAGGCGGAGTTGTCGGAGTCACCTAGTGCAG | 12100 fluorescence intensity (a.u.)
TCACCACTGCTGCTCTCGCTGCCGTCCTTGTTCTTCGCGCCGGAGTCACCTAGTGCAG | 8110 fluorescence intensity (a.u.)
ATACCGTGATTGGGATTACCTGTGACCTTGCCTATTTGACCGGAGTCACCTAGTGCAG | 9120 fluorescence intensity (a.u.)
GCCGCTTGCCCTCGCAGCCGCTCCGCCTGCCTCCGCCCACCGGAGTCACCTAGTGCAG | 10000 fluorescence intensity (a.u.)
ACCCTCGGACCGGTTTTTTTACTATGCCTCAAACATGTTCCGGAGTCACCTAGTGCAG | 9800 fluorescence intensity (a.u.)
GTATGACGCCGTTGACTTTTCGATCAACGTTTGACTATTTCGGAGTCACCTAGTGCAG | 25300 fluorescence intensity (a.u.)
TTTCTGGGATATTCCATCTCATTACAGCACTCATTCTTTACGGAGTCACCTAGTGCAG | 9350 fluorescence intensity (a.u.)
TAAACTCGTCTTATCCGCATGATTGTTGACTATAGTATGTCGGAGTCACCTAGTGCAG | 9300 fluorescence intensity (a.u.)
TGTGTGCCTGTTGTCTCATTTGATCTGCCATTTCAGCGCACGGAGTCACCTAGTGCAG | 10700 fluorescence intensity (a.u.)
TGATGTGTGGGTGGTGGTGGTGGTGTGCCTTGTGTAGGTACGGAGTCACCTAGTGCAG | 20800 fluorescence intensity (a.u.)
TTCTATGTTGTGGTTCTGTGTTTTACACTTCAGTTTTGTTCGGAGTCACCTAGTGCAG | 8030 fluorescence intensity (a.u.)
GAAGGGTGGGAGGGGAAGGGGAGGACGAGCGGGCGGACGGCGGAGTCACCTAGTGCAG | 11500 fluorescence intensity (a.u.)
GGCTTTTTTGTTGGGCTTCTTTTGATCAAAAACGTTGTTTCGGAGTCACCTAGTGCAG | 12000 fluorescence intensity (a.u.)
AGCTGCCACAAGCCGAAGGCACGTTGACTTAAAAGAAGCCCGGAGTCACCTAGTGCAG | 10700 fluorescence intensity (a.u.)
ACTTTTCGCTTTTTATATTTGCATAATTTTTTTCAATAAGCGGAGTCACCTAGTGCAG | 8150 fluorescence intensity (a.u.)
CCGACTGCTCAATCACCACCGGTCTGACCGGCTACCAGAGCGGAGTCACCTAGTGCAG | 17200 fluorescence intensity (a.u.)
CTACTTGTGCTGTGTCTTTGTTTTTCTTTCACATTTCTAGCGGAGTCACCTAGTGCAG | 14300 fluorescence intensity (a.u.)
GAAAAATCTTTCCAGTGGTAGTGTGTTGCTCTCGGCCTCGCGGAGTCACCTAGTGCAG | 8320 fluorescence intensity (a.u.)
TAAGCACAGTTGACTTTTTTTTTGGTGTGTTCCGGTGTATCGGAGTCACCTAGTGCAG | 20900 fluorescence intensity (a.u.)
GTTGCTTACTACCTGGTATTAGTCATTGTGGGAGTAGTTCCGGAGTCACCTAGTGCAG | 8160 fluorescence intensity (a.u.)
